Screening results: PubChem BioAssay, SRMLSC
MK inhibit: S. pneumoniae MK inhibitors, primary screen, biochemical, PK/LDH-coupled NADH absorbance; mevalonate kinase [Streptococcus pneumoniae D39]; inhibition, % at 10 µM; AID 555, 2006; purified MK, PK/LDH-coupled NADH absorbance 340 nm; actives 0.48% (n = 65,000);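 active means ranked among the strongest by inhibition in the single 10 µM screen, a fixed top-ranked set picked for dose follow-up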
Autofluor 339: intrinsic fluorescence of library compounds, ex339/em460 – biochemical, MLSMR library, data from DPM-DC assay, artefact control, profiling panel; compound autofluorescence, ex339/em460 nm, NADH buffer; hits give high values; 1 = no-compound wells, NADH background; fluorescence fold increase at 10 µM; actives 5.5% (n = 65,000);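 active means at 10 µM, mean starting fluorescence two-fold or more over control wells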;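 further: signal is the first read of a kinetic run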
DPM-DC inhibit: S. pneumoniae DPM-DC inhibitors, primary screen, biochemical, PK/LDH-coupled NADH fluorescence; calls only at 10 µM; actives 0.49% (n = 65,000); AID 556, 2006; diphosphomevalonate decarboxylase (Streptococcus pneumoniae D39); purified DPM-DC;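 active means the 320 compounds with the highest percent inhibition in the single-dose primary screen, excluding strongly autofluorescent ones, cut at about 32% in these data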;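 further: kinetic rate of NADH fluorescence loss reporting ADP formed by the decarboxylase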
PMK inhibit: S. pneumoniae PMK inhibitors, primary screen, biochemical, mevalonate pathway, pilot trial included; purified PMK, PK/LDH-coupled NADH absorbance 340 nm; inhibition, % at 10 µM; actives 0.49% (n = 65,000); AID 539, 2006;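 active means top-ranked compounds by inhibition in the single 10 µM screen, taking a fixed number of the strongest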
NADH enzymes: inhibitors of PK/LDH coupling enzymes, profiling panel, artefact control, biochemical, MLSMR library; AID 774, 2007; actives 0.02% (n = 65,000); IC50, µM (top dose mostly 10 µM); coupled PK/LDH NADH assays, four targets;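 active means single-dose screening hits from any of four coupled enzyme assays that gave an IC50 when retested across doses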;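 further: the DPM-DC format reads NADH fluorescence rather than 340 nm absorbance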
A340 absorber: compound light absorbance at 340 nm, profiling panel, artefact control, biochemical, MLSMR library, data from PS, PMK, MK assays. compound absorbance at 340 nm, fold over control. fold change at 10 µM. 65,000 tested, under 10 active;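 active means at 10 µM dose, initial 340 nm absorbance at least 2 fold that of control wells; inactive means change under 2 fold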;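 further: initial absorbance extrapolated from kinetic A340 decline of NADH oxidation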
Of the large screens only hits and unclear results are named; the others gave an inactive call. In the library only some 6.8% were active in any assay of this set; here they are far more common.

COc1ccccc1-c1cc(C(=O)NC(C)C)no1	none
COc1ccc(-c2oc3ncnc(NCCN4CCOCC4)c3c2-c2ccc(OC)cc2)cc1	Autofluor 339 3.8 (not shown: DPM-DC inhibit)
CCOC(=O)c1[nH]c2ccc(OC)cc2c1NC(=O)CCN1CCc2ccccc2C1	Autofluor 339 2.3 (not shown: DPM-DC inhibit)
O=C1CC(c2cccs2)c2cc3c(cc2N1)OCCO3 (centres undefined)	none
Nc1ccc(-c2nc3c(Cl)cc(N)cc3[nH]2)cc1	Autofluor 339 4.86 (not shown: DPM-DC inhibit)
O=C(CN1CCN(c2ncccn2)CC1)NCCC1=CCCCC1	MK inhibit 49.0
COC(=O)C1CCN(C(=O)c2sc3nc(-c4ccc(F)cc4)cn3c2C)CC1	none
COc1cccc(NC(=O)CSc2nncn2N)c1	none
COc1ccc(S(=O)(=O)Nc2nnc(C)s2)cc1	PMK inhibit 30.0
COc1ccccc1N1CCN(c2cc(N3CCCC3)nc(C)n2)CC1	none
COc1ccc(C2c3c(-c4cc(Cl)c(C)cc4O)n[nH]c3C(=O)N2Cc2cccnc2)cc1OC (centres undefined)	none
CCn1c2ccccc2c2nc3ccccc3nc21	none (not shown: DPM-DC inhibit)
COc1ccc(CNC(=O)c2ccc3c(c2)N(C)C(=O)CS3=O)cc1 (centres undefined)	none
CCOC(=O)CCc1nc2ccccc2[nH]c1=O	Autofluor 339 2.21
COc1ccc(/C=N/n2cnnc2SCc2ccccc2)cc1	none
CCOC(=O)Cn1c(C)c(C#N)c2ccccc21	none
O=C(COc1ccc(Cl)cc1)Nc1ccc2oc(-c3ccncc3)nc2c1	Autofluor 339 4.8 (not shown: DPM-DC inhibit)
CCCc1cc(=O)[nH]c(SCC(=O)NC2CCCCC2)n1	none
O=S(=O)(c1ccccc1Cl)N1CCCC(c2nc(-c3cccnc3)no2)C1 (centres undefined)	none
COc1cc(CN2CCN(C(=O)CC(C)C)CC2)cc(OC)c1OC	MK inhibit 52
O=C1C2C3CCCC3=C3CCCC3C2C(=O)N1c1ccccc1 (centres undefined)	none
Cc1cccc(Cn2c(=O)c3c(nc4n3CCCN4Cc3ccccc3)n(C)c2=O)c1	none
Cc1nc2ccc(NC(=O)N3CCSCC3)cc2nc1C	none (not shown: DPM-DC inhibit)
CCOC(=O)Cn1c2ccccc2c2nc3ccccc3nc21	Autofluor 339 2.9
O=c1c2ccccc2nc2n1CCC2	MK inhibit 86, NADH enzymes inconclusive
COC(=O)c1[nH]c2ccc(C)cc2c1NC(=O)CN1CCN(C(=O)c2ccccc2)CC1	Autofluor 339 2.9 (not shown: DPM-DC inhibit)
CNC(=O)N(C1=NCC(C)(C)S1)c1ccc(F)c(Cl)c1	none
CCn1c(COc2ccccc2C)nnc1SCC(=O)CC(=O)Nc1ccccc1	none
Nc1nnc(Cc2ccc(Cl)c(Cl)c2)s1	none
O=C(NC(c1ccccc1)c1ccccc1)C1CCCN(S(=O)(=O)c2cnc[nH]2)C1 (centres undefined)	none
O=c1oc2c(CN3CCOCC3)c(O)c(Cl)cc2c2c1CCC2	Autofluor 339 3.8 (not shown: DPM-DC inhibit)
CCN1CC=C2C(C#N)=C(N)C(C#N)(C#N)C(CCc3ccccc3)C2C1 (centres undefined)	Autofluor 339 5.1 (not shown: DPM-DC inhibit)
CCCCCCn1c(CN2CCN(C(=O)OCC)CC2)nc2c1c(=O)n(C)c(=O)n2C	none
CCCc1cc(=O)oc2cc(C)cc(OCc3nn[nH]n3)c12	Autofluor 339 3.8 (not shown: DPM-DC inhibit)
CCc1nc2c(c(=O)[nH]1)C1(CCCC1)Cc1ccccc1-2	none
CCN(CC)c1ccc(C2C(C(=O)OC)=C(C)NC(C)=C2C(=O)OC)cc1	none
CCn1ncc(Br)c1C(=O)Nc1sc2c(c1C(=O)OC)CCC2	Autofluor 339 2.5
COc1ccc2nc3c(cc2c1)c(NC(=O)C1CCCO1)nn3CC(C)C (centres undefined)	Autofluor 339 3.7 (not shown: DPM-DC inhibit)
Cc1ccc(-c2nc3cc(N)ccc3o2)c(C)c1	Autofluor 339 4 (not shown: DPM-DC inhibit)
CCOC(=O)CCCSc1nc2sc(C)c(C)c2c(=O)[nH]1	none
Cc1cccc(Nc2nc(NCc3ccco3)nc(N3CCOCC3)n2)c1	none
O=C(OCC#CCSc1nnc(-c2cccc3ccccc23)o1)c1cccs1	Autofluor 339 2.2
Cc1ccccc1-n1c(C)nnc1SCC(=O)N1CC(=O)Nc2ccccc21	none
